From PubChem BioAssay (NCI) come the findings set out here.

About 83,000 compounds went through this panel and 20% of them were active in at least one assay; those are over-represented in the sample as a whole.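 Single-concentration screen, 48 h exposure, 96-well plates. Endpoint: percent growth. Below 10 = active.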 A number with no mark means an inactive call. Activity calls are given as the source filed them.

This assay relates to HL-60(TB) leukemia. As to the kind of experiment: NCI-60 one-dose screen, 48 h (100 = growth as untreated, 0 = no growth, -100 = all killed). Conditions: 10 µM unless noted.
For the molecule `COc1ccccc1NC(=O)Nc1ccc(-c2nc3ccccc3o2)cc1`, the growth is 88.5%.
With `COc1ccc(CN2c3ccccc3Sc3ccccc32)c(F)c1`, the growth is -27% (active).
In the case of `COc1cc(C2C3CC4CCCC[C@H]4N3[C@@]3(C(=O)Nc4cc(Cl)ccc43)C2C(=O)c2nc3ccccc3[nH]2)cc(OC)c1OC` (stereo not given in full), the growth is 21.8%.
For the molecule `CC(=O)Nc1ccc2oc(=O)ccc2c1`, the growth was 67.8%.
Consider `OC(c1ccccc1)(c1ccccc1)c1ccccc1-c1ccccc1`, for which the growth is 82%.
The same measure for `C=CCn1c(SCC(=O)Nc2ccc(C(=O)/C=C/c3ccc(Cl)cc3)cc2)nnc1-c1cc(-c2ccccc2)nc2ccccc12`: 99.8%; for `Cc1cc(C(=O)Nc2cc(Nc3ncccc3-c3ncnc4nc[nH]c34)ccc2F)cc(C(C)(C)C#N)c1`: 26.4%; for `COc1ccc(C(c2cc(OC)c(OC)c(OC)c2)N2CCN(Cc3ccccc3)CC2)cc1` (stereo not given): 23%.
Consider `CCCCCOC(=O)c1ccccc1O`, for which the growth was 99.4%.
As to `Nc1ccc2c(c1)c(N)nn2C(=O)Nc1ccc(Cc2ccccc2)cc1`, the growth is 16.4%.
In the case of `CCCCCCCCCCCCCCCc1ccc(N)c(OC2OC(CO)C(O)C(O)C2O)c1` (stereo not given), the growth was 23%.
Under `N#CCCN1C/C(=C/c2ccccc2)C(=O)/C(=C/c2ccccc2)C1` stands 43.2%; under `CN(C)c1ccc(-c2cc(-c3ccc(Nc4nc(Nc5ccccc5)nc(Nc5ccc(Cl)cc5)n4)cc3)nc(N)n2)cc1`, 56.3%; under `O=C1C(=O)c2cccnc2-c2ncccc21`, -21% (active).
Under `COc1ccc2c(c1)/C(=C/c1sc(=S)n(Cc3ccco3)c1O)C=N2` stands 3.03% (active).
